# For part of these data: Measured potencies and affinities stand elsewhere.
# Key:
# Staphylococcus aureus = test: Antibacterial activity against Staphylococcus aureus MRSA ATCC 43300 (CO-ADD:GP_020); MIC in CAMBH media using NBS plates, by Resazurin F(560/590); assay type: functional; conditions: Concentration 20 uM, ASSAY_TEST Inhibition of Bacterial Growth, detection method Resazurin, Fluorescence (ex560/em590), MEDIA CAMHB, plate type 384well, CORNING #3640, time 18 hr
# Acinetobacter baumannii = test: Antibacterial activity against Acinetobacter baumannii ATCC 19606 (CO-ADD:GN_034); MIC in CAMBH media using NBS plates, by Resazurin F(560/590); assay type: functional; conditions: Concentration 20 uM, ASSAY_TEST Inhibition of Bacterial Growth, detection method Resazurin, Fluorescence (ex560/em590), MEDIA CAMHB, plate type 384well, CORNING #3640, time 18 hr
# Escherichia coli = test: Antibacterial activity against Escherichia coli ATCC 25922 (CO-ADD:GN_001); MIC in CAMBH media using NBS plates, by Resazurin F(560/590); assay type: functional; conditions: Concentration 20 uM, ASSAY_TEST Inhibition of Bacterial Growth, detection method Resazurin, Fluorescence (ex560/em590), MEDIA CAMHB, plate type 384well, CORNING #3640, time 18 hr
# Klebsiella pneumoniae = conditions: Concentration 20 uM; ASSAY_TEST Inhibition of Bacterial Growth; detection method Absorption (OD600); MEDIA CAMHB; plate type 384well; NBS; CORNING #3640; time 18 hr
# Candida albicans = conditions: 20 µM
# Cryptococcus neoformans = conditions: Concentration 20 uM; ASSAY_TEST Inhibition of Fungal Growth; detection method Resazurin; Absorption (OD600-OD570); plate type 384well; NBS; CORNING #3640
Structure (SMILES),Inhibition (Staphylococcus aureus),Inhibition (Acinetobacter baumannii),Inhibition (Escherichia coli),Inhibition (Klebsiella pneumoniae),Inhibition (Candida albicans),Inhibition (Cryptococcus neoformans)
Cc1cc(O)c(-c2cc(O)c(C)cc2O)cc1O,5.49%,-9.17%,6.61%,0.01%,5.95%,17.06%
C[C@H](CCC(=O)O)[C@H]1CC[C@@]2(C)[C@@H]3C(=O)C[C@H]4C(C)(C)[C@@H](O)CC[C@]4(C)[C@H]3C(=O)C[C@]12C,2.14%,-2.92%,-3.17%,11.41%,-2.24%,-2.42%
COc1ccc2c3c([nH]c2c1)[C@H]1C[C@H]2[C@H](C[C@@H](O)[C@H](OC)[C@H]2CO)CN1CC3,17.92%,7.85%,-1.49%,7.11%,-0.63%,-8.29%
Nc1nc(N)nc(-c2ccccc2-c2nc(N)nc(N)n2)n1,10.97%,8.5%,-2.58%,13.54%,6.82%,-8.57%
Cn1cnc([N+](=O)[O-])c1Sc1n[nH]c(N)n1,6.38%,14.39%,-1%,1.75%,-0.83%,-4.45%
CCCCN1CCN=C1S,9.78%,-11.78%,10.98%,14.43%,-2.77%,-2.57%
CC(=O)Nc1nc(C)c(CCCOc2ccc([N+](=O)[O-])cc2)c(O)n1,4.87%,9.03%,5.24%,2.35%,3.22%,-1.34%
CC(=O)OCCn1c2nc(=O)[nH]c(=O)c-2nc2cc(C)c(C)cc21,-0.64%,-11.64%,4.08%,3.5%,-0.26%,-7.97%
COC(=O)Cc1[nH]c(Cl)nc1C(N)=O,-16.49%,-11.06%,-2.69%,2.53%,1.21%,7.24%
Cc1ccccc1OCC(O)CN1CCN(c2ccc(Cl)cc2)CC1 (stereo not given),16.79%,7.24%,2.66%,7.5%,0.11%,-12.08%
c1ccc(-c2ccc(-c3nccc4ccccc34)[nH]2)cc1,-4.96%,-13.85%,6.1%,4.74%,14%,-7.81%
CC(=O)/C=C(\C)Nc1ccccc1O,8.26%,-10.28%,7.16%,26.72%,1.01%,2.5%
CCCCn1cnc2c(S)nc(N)nc21,6.68%,-8.46%,-1.37%,7.23%,1.37%,-12.06%
CN(C)C(=S)/N=c1\ssc(=S)n1Cc1ccco1,13.2%,6.63%,0.6%,0.81%,2.24%,5.1%
Cc1ccc([N+](=O)[O-])cc1NC(=O)Nc1ccc(S(N)(=O)=O)cc1,2.59%,7.91%,0%,0.38%,-0.57%,-7.76%
CCOc1ccc(Nc2c3ccccc3nc3ccccc23)cc1,-9%,-1.21%,-17.49%,0.35%,-0.79%,-2.93%
O=C(O)c1cncc(Br)c1,13.85%,-13.95%,3.81%,4.04%,6.23%,-7.23%
COc1ccc2c(c1)c1ccc3c(c1n2C)C(=O)C=CC3=O,-28.89%,3.5%,-18.56%,4.14%,7%,0.4%
Nc1ccc(NC(=O)c2ccc(C(=O)Nc3ccc(N)cc3)cc2)cc1,11.02%,-8.34%,15.83%,3.68%,40.4%,10.38%
NC(=O)C1=CC2C3C=CC2(O)C(=O)OC3O1 (stereo not given),-0.72%,9.98%,-7.05%,15.67%,3.39%,2.22%
O=C(c1cccnc1)c1cc(-c2ccccn2)c(=O)n2ccccc12,15.83%,5.57%,12.26%,7.21%,0.65%,-7.13%
CCCCOc1ccc(OC(=O)Nc2cc(Cl)ccc2OC)cc1,13.88%,6.78%,2.93%,11.91%,0.59%,-2.51%
O=C(/C=C/C(=O)N1CCc2ccccc2C1)N1CCc2ccccc2C1,0.65%,-9.4%,-3.52%,3.56%,7.97%,-10.59%
CNC1(C(N)=O)CCNCC1,10.6%,-11.41%,16.83%,15.69%,-0.33%,-6.49%
C=CCN(CC=C)C(=O)Nc1cc(OC)ccc1OC,-0.3%,-10.17%,5.84%,8.16%,3.21%,-3.48%

Structure (SMILES),Inhibition (Staphylococcus aureus),Inhibition (Acinetobacter baumannii),Inhibition (Escherichia coli),Inhibition (Klebsiella pneumoniae),Inhibition (Candida albicans),Inhibition (Cryptococcus neoformans)
NC(=O)CCC(C(=O)O)N1C(=O)c2ccc(O)cc2C1=O (stereo not given),8.42%,13.26%,-2.7%,12.88%,4.99%,-2.28%
CN(C)Cc1c[nH]c2nccnc12,11.84%,-4.46%,11.46%,8.34%,0.19%,2.55%
CC(C)n1cnc2c(S)ncnc21,14.01%,-16.92%,12.98%,11.21%,2.47%,-6.64%
c1cc2c3c(cccc3c1)NC1(CCC3(CC1)Nc1cccc4cccc(c14)N3)N2,1.15%,7%,12.93%,19.89%,2.38%,-5.58%
Cc1ccc(S(=O)(=O)NNC(=O)C23CCC(CC2)C3)cc1,-6.52%,6.35%,7.26%,14.92%,4.46%,-6.05%
O=C(Nc1ccc(Cl)cc1)Nc1cccc2nsnc12,6.14%,9.14%,-11.2%,5.1%,11.3%,-2.68%
COc1ccc(C(=S)N2CCN(c3ccccc3Cl)CC2)cc1OC,21.01%,9.29%,8.55%,6.8%,6.76%,-9.03%
NC(=O)Nc1ccc(Nc2ccccc2)cc1,15.79%,-8.02%,5.39%,5.31%,0.18%,-3.95%
C1=Cc2ccccc2Nc2ccccc21 [IMINOSTILBENE],-1.85%,-14.24%,12.01%,3.59%,3.51%,-15.72%
O=C(COc1ccc([N+](=O)[O-])cc1Cl)N1CCOCC1,2.54%,4.52%,6.72%,6.01%,-1.21%,-16.6%
O=S(=O)(O)c1ccc2c(c1)C(C(Cl)(Cl)Cl)OC(C(Cl)(Cl)Cl)O2 (stereo not given),10.71%,-8.34%,18.82%,1.9%,-0.48%,-7.32%
Nc1nc(N)c(/N=N/c2ccc(C(=O)O)cc2)c(N)n1,20.24%,-14.9%,9.92%,6.15%,7.35%,-10.91%
COc1cccc(NC(S)=Nc2ccc(O)cc2)c1,-0.11%,-11.24%,8.79%,5.3%,8.24%,-9.84%
CCOP(=O)(OCC)/C(C#N)=C/c1ccc([N+](=O)[O-])cc1,10.14%,12.51%,3.05%,9.62%,0.88%,-11.85%
OCC1(CO)CC2(C1)CC(CO)(CO)C2,5.83%,-10.2%,9.77%,7.41%,-2%,1.54%
Nc1ccc(S(=O)(=O)NCC2CCCCO2)cc1 (stereo not given),11.97%,6.11%,1.65%,16.22%,0.19%,-11.32%
CC(C)n1cc(C#N)c(N)n1,-0.87%,-8.48%,18.87%,15.17%,3.75%,-6.7%
CN(C)c1ccc(/C=C/c2ccc3ccccc3n2)cc1,-2.51%,5.82%,5.25%,10.87%,5.63%,-14.32%
O=C1C2C3C=CC(CC3)C2S(=O)(=O)C2C3C=CC(CC3)C12 (stereo not given),13.49%,12.35%,8.07%,7.08%,3.05%,-7.34%
CC1=NCC(C)c2ccccc21 (stereo not given),18.64%,-4.26%,9.51%,8.39%,-2.04%,-2.64%
CCOP(=O)(OCC)/C(C#N)=C/c1c[nH]c2ccccc12,16.69%,9.53%,-1.43%,13.34%,-0.38%,-5.67%
COc1ccc(/N=C\c2c(O)ccc3c2oc2cc(Cl)c(O)c(Cl)c23)cc1,-3.23%,0.5%,-4.89%,17.64%,2.89%,-10.03%
O=C(O)C1OCC2(CO1)COC(C(=O)O)OC2 (stereo not given),10.92%,-13.06%,10.47%,3.27%,1.43%,-1.34%
OC1COC(OCc2ccccc2)C(O)C1O (stereo not given),21%,-10.71%,8.16%,4.56%,0.34%,-6.82%
C=CCNC(=S)N1CCN(c2ccccc2Cl)CC1,6.69%,9.34%,-14.86%,17.35%,32.7%,-0.57%

# Reference: ChEMBL document CHEMBL4296182, “CO-ADD screening of NIH NCI Diversity Set V”
